Compound activity deposited in PubChem by several laboratories.
This is a sample that favours compounds with a hit; in the whole collection about 3.1% have one here.
HIF act: HIF pathway transcriptional activators, primary screen, cell-based, U2OS HRE-luciferase, luminescence; AID 1910, 2009; U2OS HRE-luciferase reporter; normalized: DMSO 0%, desferrioxamine 100%; activation, % at 7.5 µM (by protocol); actives 0.32% (n = 300,000);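 active = mean activation of at least 10% of the iron chelator positive control signal, with at least half of replicates also reaching 10%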
HSP90 refold inh: HSP90 inhibitors, primary screen, cell lysate, luminescence; actives 0.91% (n = 290,000); AID 1789, 2009; Rabbit reticulocyte lysate, luciferase refolding luminescence, 3 h; Heat shock protein HSP 90 (rabbit reticulocyte lysate; luciferase refolding); inhibition, % at 5.6 µM;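 active = inhibition above the screen-wide mean plus 3 SD, computed separately per campaign, cut at about 16% in these data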;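 also: 0% = DMSO wells and 100% = 60 µM geldanamycin wells; inhibitors lower the luminescence because luciferase stays unfolded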
HSF-1 act: HSF-1 activators, primary screen, NIH3T3-HGL cells, MG132 stress, luminescence, single point; NIH3T3-HGL HSF-1 luciferase reporter, 8 h; 100% = twice DMSO control signal; activation, % at 9 µM; actives 1.7% (n = 300,000);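 active = mean replicate activation of at least 50% with a set share of replicates each reaching 50%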;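 also: 0% = median of the neutral control wells and 100% = twice that signal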
ARNT TACC3 PPI: disruptors of ARNT/TACC3 protein interaction, primary screen, biochemical, AlphaScreen, single concentration; AID 623870, 2012; AlphaScreen His-ARNT PAS-B/GST-TACC3 binding, luminescence; TACC3 fragment carries E629A point mutation; actives 0.66% (n = 390,000); Transforming acidic coiled-coil-containing protein 3 (Homo sapiens), Q9Y6A5; inhibition, % at 9.99 µM;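 active = mean inhibition of replicates at least 50% and at least half of replicates each reaching 50%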;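 also: 0% = complete ARNT plus TACC3 wells and 100% = ARNT alone without TACC3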
HSF1 inh: HSF1 inhibitors in luciferase reporter cells, primary screen, cell-based, NIH3T3, luminescence | AID 2098, 2009 | NIH3T3-HGL HSE-luciferase, MG132-induced, luminescence 8 h; hits give low values | activity change, negative = inhibition, % at 7.5 µM (by protocol) | actives 0.77% (n = 300,000);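 active = more than half of replicate wells show activity change below -50%, luminescence cut by over half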;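 also: luciferase reports HSF-1 transcriptional activity via heat shock element; 0% = median of DMSO wells and -100% = zero luminescence signal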
The depositor's hits bear a star; ? = inconclusive; / = no result shown.

SMILES | HIF act | HSP90 refold inh | HSF-1 act | ARNT TACC3 PPI | HSF1 inh
O=C(C[C@@H]1CC[C@H]2[C@@H](COC[C@@H](O)CN2Cc2ccc(C(F)(F)F)cc2)O1)N1CCc2ccccc2C1 | / | / | / | 2 | /
O=C(c1ccc(Cl)cc1Cl)N1CCc2ccccc21 | -1 | 2 | 14 | -6 | -2
COCCOC(=O)c1c(NC(=O)CN2CCc3ccccc32)sc(C(N)=O)c1C | -1 | 6 | 6 | 2 | 5
CN(C)c1ccc2c(c1)[C@@H]1C[C@H](CC(=O)O)O[C@@H](CO)[C@@H]1O2 | / | / | / | 1 | /
CCc1ccc2c(c1)CCCN2C(=O)c1ccccc1C(=O)O | 0 | -3 | -49 | 49* | -35
C[C@H](CO)N1C[C@H](C)[C@@H](CN(C)S(=O)(=O)c2ccc(F)cc2)Oc2ccc(NC(=O)Nc3ccccc3)cc2CC1=O | / | / | / | -3 | /
Cn1c(O)c(/C=N/Nc2ccccc2)c(=O)n(C)c1=O | -1 | 16* | -7 | -3 | -7
O=C(Nc1cccnc1Cl)c1cc2ccccc2o1 | 5 | -1 | 40 | -26 | 29
C=CCN(CC=C)c1cnn(-c2nc3ccccc3[nH]2)c(=O)c1Cl | 1 | 6 | ? | 2 | 28
CO[C@H]1CN(C)C(=O)c2cc(NC(=O)Nc3ccccc3)ccc2OC[C@@H](C)N(C(=O)Nc2c(C)noc2C)C[C@H]1C | / | / | / | -14 | /
COC(=O)c1cc(COc2ccc3oc(C)c(C(=O)OC(C)C)c3c2)c(C)o1 | 0 | -1 | -83 | -3 | -80*
CN(C)CCCNC(=O)[C@@H]1[C@@H](CO)[C@@H]2Cn3c(cccc3=O)[C@@H]2N1C(=O)Nc1ccccc1 | / | / | / | -3 | /
Cc1cccc2cc3c(nc12)SC(=NCC1CCCO1)N(Cc1ccco1)C3 (stereo not drawn) | 1 | 9 | 190* | / | 166
Cc1noc(C)c1NC(=O)Nc1cccc2c1O[C@H](CN(C)Cc1ccc(-c3ccccc3)cc1)[C@@H](C)CN([C@H](C)CO)C2=O | / | / | / | 8 | /
Cc1oc2c(C)c(O)ccc2c(=O)c1-c1cnn(-c2ccccc2)c1 | 1 | 1 | 3 | -3 | 0
CS(=O)(=O)Nc1nc2ccccc2[nH]1 | -1 | -1 | -86 | -9 | -82*
C[C@@H]1CCCCO[C@@H](CN(C)C)[C@H](C)CN([C@H](C)CO)C(=O)c2cc(NC(=O)CCC(F)(F)F)ccc2O1 | / | / | / | -2 | /
O=C(COC(=O)C1CC2C=CC1C2)Nc1ccc2c(c1)OC(F)(F)O2 (stereo not drawn) | 0 | 2 | 105* | -8 | 88
C[C@@H]1CN([C@H](C)CO)C(=O)c2cccc(NC(=O)C3CCCCC3)c2O[C@H]1CN(C)Cc1ccc(C(=O)Nc2ccccc2N)cc1 | / | / | / | -1 | /
Cc1cc(C)c(S(=O)(=O)/N=C2/C=C(Sc3ncn[nH]3)C(=O)c3ccccc32)cc1C | / | 80* | / | 32 | /
C[C@@H]1CN([C@@H](C)CO)C(=O)c2cc(C3=CCCC3)cnc2O[C@@H]1CN(C)Cc1ccc(C(=O)O)cc1 | / | / | / | 22 | /
COc1ccc(C(=O)NCc2ccc(-c3nc4ccccc4s3)cc2)cc1 | / | 0 | 60* | -5 | 24
CCOc1ccc2c(c1)c1nnc(SCC3CCCO3)nc1n2C (stereo not drawn) | 93* | -2 | 22 | 1 | 9
CC(=O)Nc1ccc2nc(NC(=O)COc3ccccc3C)sc2c1 | 12* | -3 | 36 | -4 | 9
C=C(C)CNC(=S)Nc1nc2c(cc1C(=O)OCC)CCCC2 | 1 | -3 | 60* | / | 36
SMILES | HIF act | HSP90 refold inh | HSF-1 act | ARNT TACC3 PPI | HSF1 inh
COc1ccc(-c2nc(-c3ccccc3)c(-c3cccs3)[nH]2)cc1OC | 0 | 1 | 51* | 2 | 16
CC1=C/C(=C(/c2cc(C)c(O)c(Br)c2)c2ccccc2S(=O)(=O)O)C=C(Br)C1=O | -3 | 12 | 7 | 49* | -8
Fc1ccc(C(CCNCc2ccccn2)c2ccc(Cl)cc2)cc1 (stereo not drawn) | 1 | 4 | 15 | 48* | 16
CCNC(=O)[C@@H]1[C@@H](CO)[C@@H]2Cn3c(ccc(C4=CCCC4)c3=O)[C@H]1N2Cc1ccncc1 | / | / | / | 7 | /
C[C@H](CO)N1C[C@H](C)[C@@H](CN(C)C(=O)CCCN(C)C)OCCCC[C@H](C)Oc2ccc(NS(C)(=O)=O)cc2C1=O | / | / | / | -3 | /
COc1cccc(C#Cc2ccc([C@H]3[C@@H](CO)N(C(=O)C4CCCCC4)[C@H]3C#N)cc2)c1 | / | / | / | -15 | /
C[C@H](CO)N1C[C@H](C)[C@@H](CN(C)Cc2cccnc2)Oc2ncc(C#CC3(O)CCCC3)cc2C1=O | / | / | / | -13 | /
O=c1c2ccccc2nc(COc2ccccc2)n1/N=C/c1cc([N+](=O)[O-])ccc1O | 11* | 2 | 19 | 30 | 8
O=C(COC(=O)c1ccc(O)cc1O)c1ccc(Cl)cc1 | 3 | / | 61* | -1 | 53
CCOC(=O)N1CCN(C(=O)CN2C(=O)COc3ccc(S(=O)(=O)N4CCOCC4)cc32)CC1 | 0 | 2 | 58* | -2 | 31
O=C(NCCCN1CCN(c2ccccc2F)CC1)Nc1ccc(F)cc1 | 1 | 1 | -13 | 6 | -3
CC=Cc1ccc2n(c1=O)C[C@@H]1[C@@H](CO)[C@H](C(=O)NCCC)N(CCC(F)(F)F)[C@H]21 (mixture of isomers) | / | / | / | 2 | /
CCCNC(=O)N1[C@@H](CO)[C@@H]2c3ccccc3N(C(=O)Nc3cccc(F)c3)C[C@@H]21 | / | / | / | 3 | /
O=C(Nc1ccccc1)c1nnsc1S(=O)c1ccc(Cl)cc1 (stereo not drawn) | 2 | 0 | 157* | -9 | 208
Cc1cccc(N2C(=O)CS/C2=N\NC(=O)c2ccc(Br)cc2)c1C | 0 | 3 | -78 | -13 | -72*
C#CCOCCOCCOCCNc1nc(N2CCN(C(=O)CCCCCCCCCCNC(=O)[C@H](CO)n3cc(CCCSC)nn3)CC2)nc(N2CCN(C(=O)CCCCCCCCCCNC(=O)[C@H](CCCCN)n3cc(C[C@@H](C)CC)nn3)CC2)n1 | -7 | / | -85 | / | -85*
COc1ccc(/C=C/C(=O)c2ccc(C)c([N+](=O)[O-])c2)cc1O | 0 | -3 | 67* | -11 | 22
O=C(Nc1ccc(F)cc1)N1C[C@H]2[C@@H](c3ccccc31)[C@H](CO)N2C(=O)Cc1ccccc1 | / | / | / | 10 | /
Cc1cc(C)c2nc(NNC(=O)c3ccc(S(=O)(=O)N4CCc5ccccc5C4)cc3)sc2c1 | 22* | 5 | -37 | 6 | -27
C[C@H](CO)N1C[C@H](C)[C@H](CN(C)C(=O)c2cnccn2)Oc2ncc(-c3cccc(C#N)c3)cc2C1=O | / | / | / | 22 | /
